In all, about 16,000 compounds went through this assay and about 5,800 (36%) were called active. Roughly 23% stayed inconclusive and do not appear here. The call rests on the fitted dose curve; in most records, active means well fitted curve in the direction sought with a large enough effect; inconclusive means small, poorly fitted or top-dose-only effect, or effect the other way; inactive means no such curve, though single readings can be large or run the other way. The list shows a part of the results.
On the % scale 0 is the no-effect control and ±100 the full control effect.

Cytochrome P450 2C19 (Homo sapiens), sequence (P33261 whole entry, looked up): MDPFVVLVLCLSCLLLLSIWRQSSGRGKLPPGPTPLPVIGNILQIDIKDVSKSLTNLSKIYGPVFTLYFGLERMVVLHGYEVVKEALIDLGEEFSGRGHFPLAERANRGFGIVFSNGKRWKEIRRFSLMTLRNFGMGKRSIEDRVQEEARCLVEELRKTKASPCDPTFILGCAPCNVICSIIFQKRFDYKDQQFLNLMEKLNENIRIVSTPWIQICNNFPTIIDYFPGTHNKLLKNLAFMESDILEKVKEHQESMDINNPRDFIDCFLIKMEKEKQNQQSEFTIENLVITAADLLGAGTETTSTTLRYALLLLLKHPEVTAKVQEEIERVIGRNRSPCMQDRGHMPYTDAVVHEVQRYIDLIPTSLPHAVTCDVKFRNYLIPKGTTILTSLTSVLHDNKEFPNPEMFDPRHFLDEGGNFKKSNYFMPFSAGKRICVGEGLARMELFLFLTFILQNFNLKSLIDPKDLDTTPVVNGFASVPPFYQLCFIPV

This test has as its target Cytochrome P450 2C19 (Homo sapiens) (UniProt P33261). Description: Cytochrome panel assay with activity outcomes. The following applies: recombinant CYP, pro-luciferin dealkylation, luminescence, p450-cyp2c19; series mostly up to 57.1 µM.
One may read the AC50 as the midpoint of the concentration-response curve, whichever way the signal moves. As to `CC[C@H](C(=O)[C@H](C)[C@H](O)[C@H](C)CCc1ccc(C)c(O)c1C(=O)O)[C@H]1O[C@](CC)([C@@H]2CC[C@@](O)(CC)[C@H](C)O2)C[C@H]1C`, the AC50 entry is “inactive”. Same read-out and setting: then `COc1ccc(CNC(=O)/C=C\c2ccc3[nH]cc(CCN(C)C)c3c2)cc1`, with “inactive”; and `O=C1CN=C(c2cccs2)c2c(sc3c2CCCC3)N1`, with 15.8 µM (active); and `CN1[C@@H]2CC[C@H]1CC(O[C@@H](c1ccccc1)c1ccc(Cl)cc1)C2` (stereo partly drawn), with “inactive”. On the same count and under the same terms, the same measure for `O=c1cc(-c2ccc(O)cc2)oc2cc(O)cc(O)c12`: “inactive”; for `CC(C)CN1CC[C@@]2(CCCN(C(=O)Oc3ccccc3)C2)C1`: “inactive”. Same read-out and setting: then `Fc1ccc(CCNCc2ccc(Cl)c(Cl)c2)cc1`, with 0.316 µM (active).

Take `CC(C)CCn1c(N)c(C(=O)NCc2cccs2)c2nc3ccccc3nc21`: the AC50 was 2.51 µM (active). On to `COc1ccc(C[C@H]2NC[C@H](O)[C@@H]2OC(C)=O)cc1`, for which the AC50 was 3.16 µM (active). The same measure, in the same setting: the same measure for `C[C@@]12CC[C@H]3[C@@H](CC=C4C[C@H](OS(=O)(=O)O)CC[C@]43C)[C@H]1CCC2=O`: “inactive”.

`C[C@@]12CC[C@@H]3[C@H](CCC4=CC(=O)CC[C@]43C)[C@@H]1CC[C@@H]2C(=O)COS(=O)(=O)c1ccc(Br)cc1`: the activity, negative = inhibition was -21.8% [at 11.4 µM] (inactive). Regarding `O=C(O)Cc1cccnc1C(=O)O`, the AC50 entry is “inactive”. As to `COc1ccc2c(c1)CN([C@H](C)[C@@H]1CC[C@@H]3[C@H]4CC[C@H]5C[C@@H](O)CC[C@@]5(C)[C@H]4CC[C@]31C)CO2`, the AC50 is 1 µM (active).

For the compound `CN1CCc2cccc(Cl)c2CC1`, the AC50 entry was “inactive”. As for `Cc1cccc([C@H](C)c2cnc[nH]2)c1C`, the concentration at half-maximal activity (AC50) was 5.01 µM (active). Same read-out and setting: then `C/C(O)=C(/C#N)C(=O)Nc1cc(Br)ccc1Br`, with “inactive”.

With `Nc1nc2ccc(Cl)cc2c2nc(-c3ccco3)nn12`, the AC50 result is “inactive”.

Regarding `CC1(C)N=C(N)N=C(N)N1c1cccc(C(=O)Nc2ccc(S(=O)(=O)F)cc2)c1`, the activity, negative = inhibition was 25.1% [at 11.4 µM] (inactive). Still for that read-out and setting: the same measure for `CC1=C(CC[C@H](C)CO)O[C@@H]2C[C@@H]3[C@H]4CC[C@H]5C[C@@H](O)CC[C@]5(C)[C@@H]4CC(=O)[C@@]3(C)[C@@H]12`: -3.33% [at 11.4 µM] (inactive); for `CN(C)CC/C=C1\c2ccccc2Sc2ccc(Cl)cc21`: -17.3% [at 11.4 µM] (inactive). Regarding `CO[C@H]1C=C2CCN(C)[C@@H]2[C@@H]2c3cc4c(cc3C(=O)O[C@H]21)OCO4`, the activity, negative = inhibition was -44.6% [at 25.6 µM] (inactive). As to `Cc1nccc2c1[nH]c1ccccc12`, the AC50 entry was “inactive”. Regarding `O=C1C=C2C=C[C@H]3C[C@@]2(O1)[C@H]1CCCCN31`, the AC50 result is “inactive”.

For the compound `COc1ccc2[nH]cc(C3=CCNCC3)c2c1`, the AC50 entry is “inactive”. As to `N[C@H](C(=O)O)c1cc(=O)[nH]o1`, the AC50 result is “inactive”.

For the compound `O=[N+]([O-])O[C@H]1CO[C@H]2[C@H]1OC[C@@H]2O[N+](=O)[O-]`, the AC50 result was “inactive”.

Turning to `CCCCn1c(O)c(C(CC)=Nc2ccc(OC)cc2OC)c(=O)[nH]c1=O`, the AC50 is 15.8 µM (active).

On to `C[C@@]12CC[C@H](O)C[C@@H]1CC[C@H]1[C@H]2CC[C@@]2(C)[C@@H](C3=CC(=O)OC3)CC[C@]12O`, for which the AC50 entry is “inactive”. As for `c1ccc(CCN2CCCCCC2)nc1`, the activity, negative = inhibition is 38.1% [at 11.4 µM] (inactive). `N#CCCCC[N+]12CN3CN(CN(C3)C1)C2`: the activity, negative = inhibition is 19.8% [at 11.4 µM] (inactive). With `CCN(CC)C1=NC(=[N+](CC)CC)c2ccccc21`, the AC50 result was “inactive”.

As to `Clc1ccccc1-c1cncnc1NCCc1cnc[nH]1`, the AC50 is 0.0126 µM (active). Same read-out and setting: then `O=C(Oc1ccccc1)N1CCC2(CCN(Cc3ccncc3)CC2)CC1`, with “inactive”.

In the case of `COc1ccc(Cn2c(N)c(C(=O)NCc3ccco3)c3nc4ccccc4nc32)cc1`, the AC50 is 2.51 µM (active). In the case of `NCCc1ccc(S(=O)(=O)F)cc1`, the AC50 entry was “inactive”. With `COc1cc2c(cc1OC)[C@@]13CCN4C=C5CCO[C@H]6CC(=O)N2[C@@H]1[C@@H]6[C@H]5C[C@H]43`, the activity, negative = inhibition is 32% [at 11.4 µM] (inactive). `C[C@@H]1O[C@H](O[C@@H]2CC[C@@]3(C=O)[C@H]4CC[C@@]5(C)[C@@H](C6=CC(=O)OC6)CC[C@@]5(O)[C@@H]4CC[C@]3(O)C2)C[C@H](O)[C@@H]1O`: the AC50 result was “inactive”. `COC(=O)[C@@H]1c2cc3c(c(O)c2[C@@H](O)C[C@]1(C)O)C(=O)c1c(O)cc2c(c1C3=O)O[C@H]1O[C@@]2(C)[C@@H](O)[C@H](N(C)C)[C@H]1O`: the activity, negative = inhibition is -43.8% [at 11.4 µM] (inactive).

For the compound `CC[C@H]1CN2CC[C@@H]1C[C@H]2[C@@H](O)c1ccnc2ccc(OC)cc12`, the AC50 result is “inactive”.

Consider `CCN=C=NCCCN(C)C`, for which the activity, negative = inhibition is 27.1% [at 11.4 µM] (inactive).

For the compound `C[C@H](N)Cc1c[nH]c2ccc(OCc3cccs3)cc12`, the AC50 result was “inactive”. For `CC1=NCCc2c1[nH]c1cc(O)ccc21`, the activity, negative = inhibition was -35.5% [at 25.6 µM] (inactive). Take `C=CCN1CCC2(C)c3cc(O)ccc3C[C@H]1[C@H]2C`: the AC50 result is “inactive”. With `N[C@H](CCC(=O)N[C@H](CSN=O)C(=O)NCC(=O)O)C(=O)O`, the AC50 is 1.58 µM (active). As to `CCCN(CCC)[C@H]1CCc2c(F)ccc(O)c2C1`, the AC50 entry was “inactive”. Regarding `CN(C(=O)Cc1ccc(Cl)c(Cl)c1)[C@H](CN1CCCC1)c1ccccc1`, the half-maximal activity concentration (AC50) is 0.316 µM (active).

Consider `c1ccc2c([C@@H]3CCN(CCN4CCOCC4)C3)c[nH]c2c1`, for which the activity, negative = inhibition was 23.2% [at 11.4 µM] (inactive). `CNC[C@H](O)c1ccc(O)c(OC)c1`: the activity, negative = inhibition is 19.3% [at 25.6 µM] (inactive). Turning to `O=C(O)[C@H]1[O][Sb][O][C@@H](C(=O)O)C1O` (stereo partly drawn), the activity, negative = inhibition is 15.3% [at 11.4 µM] (inactive). As to `CCN(CC)c1ccc(/C=C2/C(=O)NC(=O)N(CC3CCCO3)C2=O)cc1` (stereo not drawn), the AC50 is 7.08 µM (active). Consider `C[C@H](N)c1cccc(Cl)c1Cl`, for which the AC50 entry is “inactive”.

Regarding `Cc1ccccc1-c1nc(CS(=O)CC(=O)N2CCC3(CC2)OCCO3)c(C)o1` (stereo not drawn), the AC50 was 10 µM (active).

`C[C@]12N[C@H](Cc3ccccc31)c1ccccc12`: the AC50 result was “inactive”. For the compound `CCOC(=O)Cn1cc(C(=O)c2ccccc2F)c2ccccc21`, the AC50 was 3.55 µM (active). `COc1ccc(OC)c([C@H](O)[C@H](C)N)c1`: the AC50 entry was “inactive”. For `COc1ccc2[nH]c3c(c2c1)CCN=C3C`, the AC50 result is “inactive”.

Regarding `COC1=C[C@H]2C3=C([C@H]2C1=O)[C@H](NC(C)=O)CCc1cc(OC)c(OC)c(OC)c13`, the activity, negative = inhibition is -15.4% [at 25.6 µM] (inactive). Regarding `c1ccc(N2CC[C@@]3(CCCNC3)C2)cc1`, the AC50 entry is “inactive”. Turning to `C/C(=N\OC(=O)NC(C)C)c1sc(-c2ccc(Cl)cc2)nc1C`, the AC50 is 5.01 µM (active). In the case of `COC(=O)[C@@H]1[C@@H]2C[C@H]3c4[nH]c5cc(OC)ccc5c4CCN3C[C@@H]2C[C@H](OC(=O)/C=C\c2cc(OC)c(OC)c(OC)c2)[C@H]1OC`, the AC50 entry was “inactive”.

As to `C=C[C@H]1CN2CC[C@@H]1C[C@H]2[C@@H](O)c1ccnc2ccccc12`, the activity, negative = inhibition was -24.2% [at 25.6 µM] (inactive). Regarding `CN(C)CCC(=O)[C@@]1(O)CC[C@H]2[C@H]3CC=C4C[C@@H](O)CC[C@]4(C)[C@H]3CC[C@]21C`, the activity, negative = inhibition was 13.6% [at 11.4 µM] (inactive).

For the compound `O=C(O)c1ccccc1-c1c2cc(Br)c(=O)cc-2oc2[c]([Hg])c(O)c(Br)cc12`, the concentration at half-maximal activity (AC50) was 3.16 µM (active). Turning to `CSC([N-]/N=C/c1cccc(C)n1)=[S]=[Cu].CS[C@H]([S-])[N-]/N=C/c1cccc(C)n1`, the concentration at half-maximal activity (AC50) is 0.2 µM (active).

As to `O=S(=O)(c1ccccc1)N1CCCCC1c1cccnc1` (stereo not drawn), the AC50 was 10 µM (active).

Consider `CC1(C)CCC(C)(C)c2c1ccc(O)c2Cc1c(O)ccc2c1C(C)(C)CCC2(C)C`, for which the activity, negative = inhibition is -38.9% [at 11.4 µM] (inactive).

Regarding `CC(=O)O[C@H]1C[C@@H](O[C@@H]2[C@H](C)O[C@H](O[C@@H]3[C@H](C)O[C@H](O[C@@H]4CC[C@@]5(C)[C@@H](CC[C@]6(C)[C@]5(C)C[C@H](O)[C@]5(C)[C@@H](C7=CC(=O)OC7)CC[C@@]56O)C4)C[C@@H]3O)C[C@@H]2O)O[C@@H](C)[C@H]1O[C@H]1O[C@@H](CO)[C@@H](O)[C@@H](O)[C@@H]1O`, the AC50 entry is “inactive”.

With `C[C@]12N[C@@H](Cc3ccccc31)c1ccccc12`, the AC50 entry is “inactive”. Turning to `COCOc1ccc(Br)cc1C(=O)/C=C\c1ccc2c(c1)OCO2`, the AC50 is 0.0631 µM (active). As for `C[N+]1(C)CCO[C@@](O)(c2ccc(-c3ccc([C@]4(O)C[N+](C)(C)CCO4)cc3)cc2)C1`, the AC50 entry is “inactive”. With `CCCN(CCC)[C@@H]1CCc2c(OC)cccc2[C@@H]1C`, the AC50 result was “inactive”.

In the case of `C[C@@H]1O[C@@H](O[C@H]2C[C@@H](O)[C@]3(CO)[C@@H]4[C@@H](O)C[C@]5(C)[C@H](C6=CC(=O)OC6)CC[C@@]5(O)[C@H]4CC[C@@]3(O)C2)[C@H](O)[C@H](O)[C@@H]1O`, the AC50 entry is “inactive”. Regarding `CC(C)C[C@H]1C(=O)N2CCC[C@@H]2[C@]2(O)O[C@](NC(=O)[C@H]3C=C4c5cccc6[nH]c(Br)c(c56)C[C@H]4N(C)C3)(C(C)C)C(=O)N12`, the AC50 entry is “inactive”. The same measure, in the same setting: the same measure for `CC(=O)OCC(=O)[C@@H]1CC[C@H]2[C@H]3CC[C@H]4C[C@@H](O)CC[C@]4(C)[C@@H]3C(=O)C[C@@]12C`: “inactive”.

With `O=C(CCCN1CCC(n2c(=O)[nH]c3ccccc32)CC1)c1ccc(F)cc1`, the AC50 result was “inactive”. As to `CCCC(=O)Nc1ccc(N2CCN(CC)CC2)c(Cl)c1`, the AC50 entry is “inactive”.

`O=C(O)/C=C(\CC(=O)O)C(=O)O`: the activity, negative = inhibition was -16.7% [at 11.4 µM] (inactive). Take `CN(C)c1ccc(NC(=O)CN2C(=O)CN=C(c3ccccc3)c3ccccc32)cc1`: the AC50 is 2.24 µM (active). Turning to `O=C(C[n+]1ccc2ccccc2c1)c1ccc2ccc3ccccc3c2c1`, the activity, negative = inhibition is 1.57% [at 11.4 µM] (inactive).

Take `O=C(C[C@H](c1ccccc1)c1c(O)c2ccccc2oc1=O)c1ccccc1`: the activity, negative = inhibition was -17.3% [at 11.4 µM] (inactive).

For `C=CCN1CC[C@@]23c4c5ccc(O)c4O[C@H]2/C(=N\N=C2/CC[C@@]4(O)[C@H]6Cc7ccc(O)c8c7[C@@]4(CCN6CC=C)[C@@H]2O8)CC[C@]3(O)[C@@H]1C5`, the AC50 entry was “inactive”. Regarding `NC1=Nc2ccccc2Oc2ccccc21`, the AC50 entry was “inactive”. Turning to `O=C1CCCCCC1C1(O)C(=O)Nc2ccc(Br)cc21` (stereo not drawn), the AC50 was 4.47 µM (active).
